Activity calls are given as the source filed them. The rule behind the calls is not given here.
Assay: anti-RSV activity of probe candidates, cell-based (AID 2405)
Conditions: RSV cytopathic effect inhibition, HEp-2 cells, stronger effect = higher value; at 100 µM unless noted

Maximum inhibition, inactive:
OC1c2cc(I)ccc2N=C2CCCN21 (stereo not drawn) 0.75% [at 50 µM]
CCCN1CCN(CCCNC(=O)c2cc3c(s2)-c2c(C)cccc2OC3)CC1 0.38% [at 0.2 µM]
CCOC(=O)C1(Cc2ccccc2C(F)(F)F)CCN(C2CCN(C(C)=O)CC2)CC1 1.32% [at 6.25 µM]
Cc1cccc2c(=O)n(-c3ccccc3)c(SCC(=O)Nc3ccc4c(c3)CCC4)nc12 5.23% [at 12.5 µM]
O=C(Nc1nc(-c2ccc(Cl)cc2)cs1)c1ccc(I)cc1 1.55% [at 25 µM]
COc1cccc(-n2c(SCC(=O)Nc3ccc4c(c3)CCC4)nc3ccccc3c2=O)c1 8.16%
COc1ccc(-c2csc(N(CCCBr)C(=O)c3ccccc3Cl)n2)cc1 3.83% [at 50 µM]
CCN(CC)CCCNC(=S)N1CCN(c2nc(-c3ccccc3)cs2)CC1 1.02% [at 0.2 µM]
O=C(Nc1nc(-c2ccc(Cl)cc2)cs1)c1cccc(Cl)c1 6.93% [at 25 µM]
CC1(O)c2cc(Br)ccc2N=C2CCCN21 (stereo not drawn) 2.76%
OC1c2cc(Br)ccc2N=C2CCCCN21 (stereo not drawn) 6.83%
O=c1c2cc(Cl)cc(Cl)c2nc2n1CCC2 5.87%
O=C(CSc1nc2ccccc2c(=O)n1-c1ccccc1F)Nc1ccc2c(c1)CCC2 7.99% [at 12.5 µM]
OC1c2c(F)cccc2N=C2CCCN21 (stereo not drawn) 0.86%
O=c1c2c(F)cccc2nc2n1CCC2 2.17% [at 0.39 µM]
CN(C)CCCN1c2ccc([N+](=O)[O-])cc2CCc2cc([N+](=O)[O-])ccc21 10.2% [at 50 µM]
CC1CC(C)CN(C(=O)CSc2nc3ccccc3c(=O)n2-c2ccc(F)cc2)C1 (stereo not drawn) 2.13%
COc1ccc(-c2csc(NC(=O)c3ccccc3Cl)n2)cc1 2.47% [at 12.5 µM]
O=C(CSc1nc2ccccc2c(=O)n1-c1ccc(F)cc1F)Nc1ccc2c(c1)CCC2 5.7% [at 25 µM]
O=C(Nc1nc(-c2ccccc2)cs1)c1ccccc1Cl 45.7% [at 12.5 µM]
Cc1cccc2nc3n(c(=O)c12)CCC3 1.49% [at 25 µM]
O=C(CSc1nc2ccc(F)cc2c(=O)n1-c1ccccc1)Nc1ccc2c(c1)CCC2 14.7%
COc1ccc(-c2csc(N(C(=O)c3ccccc3Cl)C(C)C)n2)cc1 6.99% [at 25 µM]
O=c1c2cccc(Cl)c2nc2n1CCC2 1.74% [at 50 µM]
CC(=O)Nc1ccc2nc3n(c(=O)c2c1)CCC3 1.57% [at 50 µM]
O=C(CSc1nc2ccccc2c(=O)n1-c1ccc(F)cc1)Nc1ccc2c(c1)CCC2 2.76%
CC1CC(C)CN(CCCNC(=O)c2cc3c(s2)-c2ccccc2OC3)C1 (stereo not drawn) 1.49% [at 25 µM]
COc1ccc(-c2csc(N(CCCN(C)C)C(=O)c3ccccc3F)n2)cc1 5.17%
